Assay results from PubChem BioAssay AID2284216 (EPA ToxCast).
Activity calls are given as the source filed them. Rule for the calls: active = hit-call score of the fitted dose curve at least 0.9, where 1 is the maximum; inactive = score below 0.9.

What follows are compounds tested against rat Peripheral Benzodiazepine Receptor (PBR), Tspo (gene 24230) (UniProt P16257) (assay: ERF_TW_TR_rTSPO: Eurofins (ERF) Radioligand Binding Assay for rat Peripheral Benzodiazepine Receptor (PBR) Antagonism).
Sequence of rat Peripheral Benzodiazepine Receptor (PBR), Tspo (gene 24230) (P16257 whole entry, looked up): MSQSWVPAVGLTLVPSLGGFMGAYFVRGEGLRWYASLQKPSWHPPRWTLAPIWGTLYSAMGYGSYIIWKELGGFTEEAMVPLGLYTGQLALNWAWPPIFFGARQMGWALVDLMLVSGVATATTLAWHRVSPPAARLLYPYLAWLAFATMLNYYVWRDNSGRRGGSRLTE
Protocol: ERF_TW_TR_rTSPO is a biochemical, single-readout assay that uses extracted gene-proteins in a cell-free assay. Measurements were taken 0.25 hour after chemical dosing in a 96-well plate. See PBR Rat Binding (Antagonist Radioligand) Assay, Panlabs.ERF_TW_TR_rTSPO is an assay component calculated from the ERF_TW_TR_rTSPO assay. It is designed to measure radioligand binding using a type of binding reporter as detected by scintillation counting with radiometry technology.Data from the assay component ERF_TW_TR_rTSPO was analyzed at the assay endpoint, ERF_TW_TR_rTSPO, in the positive analysis fitting direction relative to DMSO as the negative control and baseline of activity. Using a type of binding reporter, loss-of-signal activity can be used to understand changes in transporter binding as they relate to gene TSPO. To generalize the intended target to other relatable targets, this assay endpoint is annotated to the transporter intended target family, where the subfamily is cholesterol transporter.
Cells are incubated for 15 minutes at room temprature with [3H]PK 11195 (0.2 nM) as lingand.Test Sample Requirements: Minimum for 1) Screen: 60 ul of 10 mM stock -OR- 1 mg (pre-weighed) for 10uM final testing. . 2) Dose Response: 90 ul of 10 mM stock -OR- 1 mg (pre-weighed) for a top concentration at 10uM. .
For `COc1cc(CCC(=O)CC(=O)CCc2ccc(O)c(OC)c2)ccc1O`, the AC50 was 2550 nM (active).
`O=C(/C=C/c1ccc(O)cc1)CC(=O)/C=C/c1ccc(O)cc1` was tested, and the AC50 was 161 nM (active).
